Measured values: PubChem BioAssay AID1851 (National Center for Advancing Translational Sciences (NCATS), 2009)
In all, about 16,000 compounds went through this assay and about 5,700 (36%) were called active. About 24% were inconclusive and are not listed. Calls come from the whole dose curve; as a rule, active = well fitted curve in the direction sought with a large enough effect; inconclusive = small, poorly fitted or top-dose-only effect, or effect the other way; inactive = no such curve, though single readings can be large or run the other way. The list shows a part of the results.

target: Cytochrome P450 1A2 (Homo sapiens) (UniProt P05177); experiment: Cytochrome panel assay with activity outcomes; conditions: recombinant CYP, pro-luciferin dealkylation, luminescence, p450-cyp1a2; series mostly up to 57.1 µM; activity, negative = inhibition: at the top concentration
% is set by controls: 0 for no effect and ±100 for the full control effect.

Cytochrome P450 1A2 (Homo sapiens), sequence (P05177 whole entry, looked up): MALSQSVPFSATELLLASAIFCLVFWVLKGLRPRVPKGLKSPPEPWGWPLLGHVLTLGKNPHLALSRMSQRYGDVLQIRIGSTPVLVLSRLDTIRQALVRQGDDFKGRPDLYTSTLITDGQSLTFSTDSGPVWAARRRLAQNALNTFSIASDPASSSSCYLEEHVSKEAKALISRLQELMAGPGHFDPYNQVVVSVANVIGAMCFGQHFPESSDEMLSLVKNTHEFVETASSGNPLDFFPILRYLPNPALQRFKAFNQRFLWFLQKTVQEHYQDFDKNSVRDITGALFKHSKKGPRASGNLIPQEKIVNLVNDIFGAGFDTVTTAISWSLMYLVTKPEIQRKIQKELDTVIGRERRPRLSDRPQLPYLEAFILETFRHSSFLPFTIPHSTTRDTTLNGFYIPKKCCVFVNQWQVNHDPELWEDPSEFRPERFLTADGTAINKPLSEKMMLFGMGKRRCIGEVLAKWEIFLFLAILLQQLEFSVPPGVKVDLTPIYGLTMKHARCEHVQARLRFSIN

AC50, active:
COc1ccccc1CNc1ncncc1-c1ccccc1Cl 10000 nM
O=C(OCn1ncc(Cl)c(Cl)c1=O)c1cccc(C(F)(F)F)c1 2000 nM
COc1ccccc1CNc1nc(-c2ccc(N(C)C)cc2)nc2ccccc12 2510 nM
c1ccc(CNc2ccnc(-c3ccoc3)n2)cc1 2510 nM
COc1ccc(NC(=O)c2cc(-c3ccccc3Cl)no2)cc1 2240 nM
COc1ccc(N2CCC(CNC(=O)Nc3ccc(OC)cc3OC)C2)cc1 (centres undefined) 12600 nM
Cc1cc(C(=O)OCC(=O)NCCC(C)C)c2ccccc2n1 4470 nM
C#C[C@]1(O)CC[C@@H]2[C@H]3CCc4cc(OC)ccc4[C@@H]3CC[C@@]21C 501 nM
O=c1oc(-c2cccs2)nc2ccc(Br)cc12 2510 nM
CCCC1C(=O)N(c2ccccc2)C1c1ccccc1 (centres undefined) 12600 nM
Cc1ccc(CNC(=O)Cc2csc(Nc3nc(=S)[nH]c4ccccc34)n2)cc1 3160 nM
COc1ccccc1CCn1c(=O)c(-c2ccccc2)nc2cncnc21 1000 nM
CC(C)=CC(=O)OCC(=O)Nc1ncc(Cl)c(C)c1Cl 25100 nM
Cn1c(SCC(=O)N/N=C/C=C\c2ccco2)nc2ccccc21 2000 nM
CN1CCN(c2nc(-c3cccnc3)nc3ccccc23)CC1 3160 nM
Cn1c(=O)c(-c2ccc(F)c(F)c2)nc2cncnc21 158 nM
CCOC(=O)c1sc(=N)n(-c2ccc(OC)cc2)c1C 1260 nM
CN1CCN(c2ncc3nc(-c4cccs4)c(=O)n(C[C@H]4CCCO4)c3n2)CC1 12600 nM
Cc1cc(SCC(=O)c2cccs2)nc2c(C)cccc12 891 nM
COc1ccc(NC(=O)C(F)(F)F)cc1OC 12600 nM
Cc1noc(C)c1-c1ccc2ncnc(N3CCOCC3)c2c1 12600 nM
CCc1c2c(nc3cccc(SC)c13)COC2 2510 nM
COc1ncc2nc(-c3ccc(F)cc3)c(=O)n(C)c2n1 501 nM
Cc1noc(C)c1-c1cc(N2CCN(C)CC2)ncn1 10000 nM

activity, negative = inhibition, inactive:
Cc1cc(C(C)(C)C)cc(C)c1CC1=NCCN1 9.92%
O=C1C[C@H]2C(=O)[C@@H]1[C@@H](C(=O)O)[C@H]2C(=O)O -11% [at 11.4 µM]
O=C(CCC(=O)Nc1ccccc1)NNC(=O)c1cccs1 -23.3%
CCCCC(=O)Nc1ccc(C(=O)NNC(=O)CCc2ccccc2)cc1 0.428%
O=C(O)CCC(O)=C1S(=O)(=O)OCCOS1(=O)=O -21.5% [at 11.4 µM]
NC(N)=N[C@H](CCC(=O)O)C(=O)O -0.3%
CC(=O)NC1(c2ccc(F)cc2)CCN(C(=O)Nc2ccc(F)cc2F)CC1 -6.47%
O=C1C2Sc3[nH]c(=O)sc3C(c3ccccc3)C2C(=O)N1c1ccccc1 (centres undefined) -9.7%
Cc1nn(C(C)C(=O)N2CCc3ccccc32)c(C)c1[N+](=O)[O-] (centres undefined) -9.2%
c1ccc(CSc2ncnc3c2sc2nc(N4CCOCC4)c4c(c23)CCCC4)cc1 -8.51%
O=C(O)Cn1ccnc1[N+](=O)[O-] -3.98% [at 11.4 µM]
Cc1ccc(-c2noc(CN3CCN(C(c4ccccc4)c4ccccc4)CC3)n2)cc1 -23.9%
COc1ccc(N2C(=O)NC3CC2(C)Oc2ccccc23)cc1OC (centres undefined) -28.6%
COc1cc(/C=N\NC(=O)C2C(=O)NCC2c2ccccc2)cc(OC)c1O (centres undefined) -16.9%
Cc1ccc(C(=O)NNC(=S)NC(=O)c2ccc(Cl)cc2)cc1 -10.7%
O=C(O)[C@H](Cc1cc(I)c(O)c(I)c1)C1CCCCC1 -8.77% [at 2.29 µM]
CCn1c(SCC(=O)N2CCN(S(=O)(=O)c3ccccc3)CC2)nnc1-c1cccs1 -26.8%
O=C1CCCC=C1[C@H](CCc1ccccc1)OC(=O)c1ccc(Br)cc1 -1.62% [at 11.4 µM]
CCc1c(C)nc(N)n2c(SCC(=O)Nc3ccccc3)nnc12 -17.2%
CC[N+](CC)(CC)CC[C@](O)(c1ccccc1)C1CCCCC1 -11.1% [at 25.6 µM]
CCC[C@@H]1C[C@@]1(CCC)C(NC(=O)c1ccc(-c2ccccc2)cc1)c1cccc(Cl)c1 (some centres undefined) -2.6%
CCCc1nnc(NC(=O)CCC(=O)N2CCN(c3ccccn3)CC2)s1 -4.79%
O=C(O)[C@@H]1CS[C@@]2(CCCN(Cc3ccccc3)C2)N1 -12% [at 2.29 µM]
COC(=O)[C@H](CCSC)NC(=O)C/C=C\[C@@H](C)[C@@H](CO)OC -1.07% [at 11.4 µM]
O=C(O)c1ccc2c(c1)C(=O)N(C(Cc1ccc(O)cc1)C(=O)O)C2=O (centres undefined) 3.34%
